Consider eleven compounds from PubChem BioAssay (NCATS).

A short description of test [1]: qHTS profiling for inhibitors of Plasmodium falciparum (3D7) proliferation (AID 743322).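 Note: infected erythrocytes exposed to compound for 72 h before lysis; 100% = DMSO vehicle wells and 0% = 0.29 µM artemisinin.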 As to conditions: P. falciparum 3D7 proliferation; at 28.7 µM (top of the series) unless noted. Summed up:
(§1)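 Erythrocytes infected with P. falciparum (0.3% parasitemia, 2.5% hematocrit) incubated with compounds 72 h at 37 C, 5% CO2. Lysis with saponin/Triton buffer containing SYBR Green I, overnight at room temperature in the dark; DNA fluorescence (485/535 nm) normalised to 0.29 uM artemisinin and DMSO.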

Test [2] can be described thus: qHTS profiling for inhibitors of Plasmodium falciparum (DD2) proliferation (AID 743323; call rule not given here). To be noted: lower = more inhibition; at 28.7 µM (top of the series) unless noted. A digest of the protocol:
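P. falciparum Dd2-infected erythrocytes (0.3% parasitemia, 2.5% hematocrit) exposed 72 h at 37 C, 5% CO2. Lysis with SYBR Green, overnight at room temperature, fluorescence 485/535 nm; normalized to 0.29 uM artemisinin and DMSO.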

Test [3] in a line: qHTS profiling for inhibitors of Plasmodium falciparum (HB3) proliferation (AID 743324).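 Note: 100% = DMSO vehicle wells and 0% = artemisinin-treated control wells.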 To be noted: Plasmodium falciparum HB3 blood-stage proliferation; at 28.7 µM (top of the series) unless noted. A digest of the protocol: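 P. falciparum HB3 grown in erythrocytes (0.3% parasitemia, 2.5% hematocrit final) with compound for 72 h at 37 C, 5% CO2. Parasite DNA detected by SYBR Green after saponin/triton lysis overnight; normalized to 0.29 uM artemisinin and DMSO.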

The nature of test [4]: qHTS assay for environmental chemicals that activate the Aryl hydrocarbon Receptor (AhR) signaling pathway (AID 651777). Note: % of control where 0% means no effect; nearly all actives have a fitted effect of over 15% in size. To be noted: 1A2-DRE human hepatoma cells, luciferase, 24 h; activation: stronger effect = higher value. A digest of the protocol: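 Following a 24 hr incubation with test chemicals at 37 C and 5% CO2, 1A2-DRE human hepatoma cells received One-Glo reagent; after 30 min at room temperature, luciferase output reflected CYP1A2 induction via AhR.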

For test [5], the target named is Peroxisome proliferator-activated receptor alpha (Homo sapiens) (UniProt Q07869). As to the kind of experiment: qHTS assay for small molecule agonists of the peroxisome proliferator-activated receptor alpha (PPARalpha) signaling pathway (AID 651778). Note: % of control where 0% means no effect. To be noted: PathHunter PPARalpha complementation, chemiluminescence, 6 h; max response: stronger effect = higher value. Summed up: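 Cells plated at 2,000/well and held overnight at 37 C, 5% CO2, then compound added by pin tool for 6 hr; after PathHunter detection reagent and 60 min at room temperature, chemiluminescence from enzyme complementation was read.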
Chain of Peroxisome proliferator-activated receptor alpha (Homo sapiens) (Q07869 whole entry, looked up): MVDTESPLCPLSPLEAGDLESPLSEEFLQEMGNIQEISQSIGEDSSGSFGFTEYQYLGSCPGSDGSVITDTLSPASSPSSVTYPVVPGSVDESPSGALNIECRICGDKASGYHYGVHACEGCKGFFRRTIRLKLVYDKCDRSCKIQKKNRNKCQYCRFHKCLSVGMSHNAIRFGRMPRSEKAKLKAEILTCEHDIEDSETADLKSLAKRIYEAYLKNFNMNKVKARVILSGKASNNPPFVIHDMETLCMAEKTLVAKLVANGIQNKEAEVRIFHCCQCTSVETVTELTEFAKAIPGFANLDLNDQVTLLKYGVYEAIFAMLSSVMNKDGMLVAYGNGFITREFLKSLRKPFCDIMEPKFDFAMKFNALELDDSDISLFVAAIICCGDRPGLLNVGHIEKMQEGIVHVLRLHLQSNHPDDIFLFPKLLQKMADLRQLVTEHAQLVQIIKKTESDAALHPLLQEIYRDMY

A short description of test [6]: qHTS assay for small molecule agonists of the antioxidant response element (ARE) signaling pathway measured by Nrf2-dependant transcriptional activity (AID 720636; active = well fitted curve in the direction sought with a large enough effect in the repeat runs; an effect the other way counts as inactive or inconclusive;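 note: HepG2 cells with an ARE-driven luciferase reporter; % of control where 0% means no effect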). Summed up:
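ONE-Glo luminescence, read 30 min after reagent addition at room temperature, reflected ARE reporter activity in HepG2 cells that had been incubated with compound for 16 hr at 37 C in 1% dialyzed FBS.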

The nature of test [7]: qHTS assay for small molecule agonists of the antioxidant response element (ARE) signaling pathway measured by Nrf2-dependant transcriptional activity - cell viability counter screen (AID 720653; active = well fitted curve in the direction sought with a large enough effect in the repeat runs; an effect the other way counts as inactive or inconclusive; note: potency is the fitted concentration of half-maximal effect). As to conditions: ARE-bla HepG2 viability, CellTiter-Glo ATP luminescence, 16 h; max response: stronger effect = lower value. Summed up:
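ARE-bla HepG2 cells (2,000/well) rested 5 hrs at 37C/5% CO2, then exposed to compounds in DMSO for 16 hrs. Viability was read in the same wells as intracellular ATP by luminescence, 30 min at room temperature after reagent addition.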

Test [8] can be described thus: qHTS assay for cell viability of HEK293 cells (AID 743288). Note: potency is the fitted concentration of half-maximal effect; nearly all actives have a fitted effect of over 50% in size. As to conditions: ATP luminescence (CellTiter-Glo), 18 h; max response: stronger effect = lower value. Summed up:
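Parental HEK293 cells, 2,000 per well, preincubated at least 5 h at 37 C, then exposed to compounds in DMSO for 18 h at 37 C. Viability by CellTiter-Glo ATP luminescence after 30 min at room temperature.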

Test [9] can be described thus: qHTS assay for cell viability of the p53RE-bla HCT-116 cell line (AID 743292). Note: potency is the fitted concentration of half-maximal effect; nearly all actives have a fitted effect of over 55% in size. Summed up: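 After plating at 4,000 cells per well and a 5 h rest at 37 C, HCT-116 cells carrying p53RE-bla received test chemicals in DMSO. Sixteen hours later at 37 C, CellTiter-Glo was added and luminescence recorded following 30 min at room temperature.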
The target in test [10] is Bifunctional 3'-5' exonuclease/ATP-dependent helicase WRN (Homo sapiens) (UniProt Q14191). The experiment in a line: qHTS for Inhibitors of WRN Helicase: Confirmatory Assay for Cherry-picked Compounds. (AID 720497). Note: nearly all actives have a fitted effect of over 65% in size. Summed up:
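WRN (20 nM) was preincubated 15 min at RT with compound, then started with 100 nM forked duplex oligonucleotide and 2 mM ATP. Unwinding was read kinetically by red fluorescence (ex 525/em 598 nm), normalized to enzyme-free and uninhibited controls.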

Test [11] can be described thus: qHTS for Inhibitors of WRN Helicase: Thiazole Orange DNA Binding Counterscreen (AID 720499).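 Note: drop in dye fluorescence marks compound binding to DNA; % is set by controls: 0 for no effect and ±100 for the full control effect; nearly all actives have a fitted effect of over 60% in size.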 A digest of the protocol: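 Thiazole orange displacement counterscreen: compounds added to 50 nM unlabeled DNA with 100 nM ThO. Fluorescence (ex 480, em 530 nm) read after 15 min at room temperature; activity flags nonspecific DNA binding.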
The target in test [12] is RecQ-like DNA helicase BLM (Homo sapiens) (UniProt P54132). The experiment in a line: qHTS for Inhibitors of WRN Helicase: BLM Helicase Counterscreen for WRN Inhibitors (AID 720503).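 Note: plate controls were DMSO vehicle for no effect and enzyme-free control wells for full effect; nearly all actives have a fitted effect of over 60% in size.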 Summed up: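 BLM at 1 nM was preincubated with compound for 15 min at room temperature in 25 mM Tris-HCl pH 8.0, 50 mM NaCl, 2 mM MgCl2, 1 mM DTT and 0.01% Tween-20. Unwinding was started with 100 nM DNA and 2 mM ATP (final). Fluorescence (ex 525/em 598 nm) was read twice, 15 min apart, and normalized to enzyme-free and DMSO controls.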
Chain of RecQ-like DNA helicase BLM (Homo sapiens) (P54132 whole entry, looked up): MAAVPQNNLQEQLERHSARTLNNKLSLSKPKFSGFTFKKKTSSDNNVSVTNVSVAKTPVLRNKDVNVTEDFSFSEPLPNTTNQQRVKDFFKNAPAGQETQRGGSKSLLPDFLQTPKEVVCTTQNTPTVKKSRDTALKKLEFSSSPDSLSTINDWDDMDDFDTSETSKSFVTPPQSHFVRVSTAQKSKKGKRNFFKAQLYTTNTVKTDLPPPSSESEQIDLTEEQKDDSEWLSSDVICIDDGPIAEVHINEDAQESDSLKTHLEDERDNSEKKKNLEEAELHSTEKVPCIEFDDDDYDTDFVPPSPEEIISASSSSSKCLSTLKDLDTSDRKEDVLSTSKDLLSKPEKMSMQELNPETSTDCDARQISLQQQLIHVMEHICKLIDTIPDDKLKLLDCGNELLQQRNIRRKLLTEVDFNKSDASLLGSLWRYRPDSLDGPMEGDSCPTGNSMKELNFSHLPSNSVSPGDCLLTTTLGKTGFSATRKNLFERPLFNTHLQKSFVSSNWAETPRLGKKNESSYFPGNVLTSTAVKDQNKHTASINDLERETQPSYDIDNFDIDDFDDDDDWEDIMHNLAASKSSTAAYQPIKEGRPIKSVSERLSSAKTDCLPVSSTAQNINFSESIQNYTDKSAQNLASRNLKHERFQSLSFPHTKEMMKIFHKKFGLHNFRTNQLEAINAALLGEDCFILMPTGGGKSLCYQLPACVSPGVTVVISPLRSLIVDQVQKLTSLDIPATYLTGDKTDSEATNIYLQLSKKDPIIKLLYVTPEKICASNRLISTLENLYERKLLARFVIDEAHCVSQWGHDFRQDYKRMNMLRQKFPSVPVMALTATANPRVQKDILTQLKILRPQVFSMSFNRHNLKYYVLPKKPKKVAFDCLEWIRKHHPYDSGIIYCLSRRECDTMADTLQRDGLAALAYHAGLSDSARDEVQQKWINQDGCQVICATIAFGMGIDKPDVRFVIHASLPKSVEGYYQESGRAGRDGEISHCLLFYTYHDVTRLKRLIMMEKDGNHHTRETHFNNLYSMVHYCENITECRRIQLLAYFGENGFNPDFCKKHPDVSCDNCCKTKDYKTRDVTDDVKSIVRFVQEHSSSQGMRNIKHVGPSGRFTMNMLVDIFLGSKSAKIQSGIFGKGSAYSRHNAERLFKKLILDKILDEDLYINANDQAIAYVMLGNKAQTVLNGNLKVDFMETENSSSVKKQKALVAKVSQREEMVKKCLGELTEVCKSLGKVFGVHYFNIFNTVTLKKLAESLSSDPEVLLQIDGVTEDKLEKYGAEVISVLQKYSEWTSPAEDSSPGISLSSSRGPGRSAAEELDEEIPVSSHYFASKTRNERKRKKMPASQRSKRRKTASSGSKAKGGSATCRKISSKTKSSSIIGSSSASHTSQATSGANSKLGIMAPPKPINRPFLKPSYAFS

Test [13] can be described thus: qHTS Assay for Identifying Gametocytocidal Compounds (AID 743244).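 For max response: % is set by controls: 0 for no effect and ±100 for the full control effect; actives lower the fluorescent signal which means gametocytes are killed.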 Note: potency is the fitted concentration of half-maximal effect. As to conditions: P. falciparum 3D7 stage III-V gametocytes, alamarBlue, 72 h; max response: stronger effect = lower value. A digest of the protocol: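 Stage III–V gametocytes of P. falciparum 3D7 were seeded at 20,000 cells/well onto pre-dispensed compounds. After 72 h, 37 °C, 5% CO2, alamarBlue was added for another 24 h.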

Test [14] deals with Cytochrome P450 2C9 (Homo sapiens) (UniProt P11712). The experiment in a line: qHTS Assay for Inhibitors and Substrates of Cytochrome P450 2C9 (AID 883). Note: potency is the fitted concentration of half-maximal effect; nearly all actives have a fitted effect of over 60% in size. Summed up: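 CYP2C9 deoxyluciferin hydroxylation, 37C, 60 min with NADPH regeneration; 10nM enzyme, 100uM Luciferin-H (KM). Glo detection reagent stopped reaction; luminescence normalized to sulphaphenazole (57uM) full inhibition.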
Chain of Cytochrome P450 2C9 (Homo sapiens) (P11712 whole entry, looked up): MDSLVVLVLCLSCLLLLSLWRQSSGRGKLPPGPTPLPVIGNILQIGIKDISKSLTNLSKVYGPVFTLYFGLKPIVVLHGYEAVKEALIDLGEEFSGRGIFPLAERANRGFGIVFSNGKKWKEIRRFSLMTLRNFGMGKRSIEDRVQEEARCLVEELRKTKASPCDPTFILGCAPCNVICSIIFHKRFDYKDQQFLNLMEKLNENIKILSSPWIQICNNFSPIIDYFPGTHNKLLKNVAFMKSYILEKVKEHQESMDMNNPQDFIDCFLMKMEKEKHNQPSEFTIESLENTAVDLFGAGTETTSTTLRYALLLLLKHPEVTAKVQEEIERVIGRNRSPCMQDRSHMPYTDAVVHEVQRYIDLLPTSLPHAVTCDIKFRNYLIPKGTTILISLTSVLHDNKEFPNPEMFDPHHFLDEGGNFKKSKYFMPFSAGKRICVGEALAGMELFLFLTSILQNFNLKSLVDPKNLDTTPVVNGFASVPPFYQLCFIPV

Test [15] has as its target Cytochrome P450 3A4 (Homo sapiens) (UniProt P08684). As to the kind of experiment: qHTS Assay for Inhibitors and Substrates of Cytochrome P450 3A4 (AID 884). Note: potency is the fitted concentration of half-maximal effect; nearly all actives have a fitted effect of over 50% in size. A digest of the protocol: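 20 nM human CYP3A4 with 25 uM Luciferin-PPXE (at KM) in 200 mM KPO4, preincubated 10 min with compound; NADPH regeneration started a 60 min RT reaction. Luciferin detected by luminescence, normalized to 57 uM ketoconazole as full inhibition.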

Test [16] has the same target. The experiment in a line: qHTS Assay for Activators of Cytochrome P450 3A4 (AID 885). Note: nearly all actives have a fitted effect of over 65% in size. A digest of the protocol:
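Human CYP3A4 (20 nM) with Luciferin-PPXE at 25 uM (its KM) in 200 mM KPO4; 10 min compound preincubation, then NADPH regeneration and 60 min reaction at RT. Luciferin read by luminescence; normalized to 57 uM ketoconazole full inhibition.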

The target in test [17] is Cytochrome P450 2D6 (Homo sapiens) (UniProt P10635). The experiment in a line: qHTS Assay for Inhibitors and Substrates of Cytochrome P450 2D6 (AID 891). Note: potency is the fitted concentration of half-maximal effect; nearly all actives have a fitted effect of over 60% in size. A digest of the protocol: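 Human CYP2D6 (5 nM) with 30 uM Luciferin-ME EGE (at Km) in 100 mM KPO4, compound preincubated 10 min, then NADPH regeneration system for 60 min at room temperature. Luciferin read by luminescence; normalized to 1.43 uM quinidine.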
Chain of Cytochrome P450 2D6 (Homo sapiens) (P10635 whole entry, looked up): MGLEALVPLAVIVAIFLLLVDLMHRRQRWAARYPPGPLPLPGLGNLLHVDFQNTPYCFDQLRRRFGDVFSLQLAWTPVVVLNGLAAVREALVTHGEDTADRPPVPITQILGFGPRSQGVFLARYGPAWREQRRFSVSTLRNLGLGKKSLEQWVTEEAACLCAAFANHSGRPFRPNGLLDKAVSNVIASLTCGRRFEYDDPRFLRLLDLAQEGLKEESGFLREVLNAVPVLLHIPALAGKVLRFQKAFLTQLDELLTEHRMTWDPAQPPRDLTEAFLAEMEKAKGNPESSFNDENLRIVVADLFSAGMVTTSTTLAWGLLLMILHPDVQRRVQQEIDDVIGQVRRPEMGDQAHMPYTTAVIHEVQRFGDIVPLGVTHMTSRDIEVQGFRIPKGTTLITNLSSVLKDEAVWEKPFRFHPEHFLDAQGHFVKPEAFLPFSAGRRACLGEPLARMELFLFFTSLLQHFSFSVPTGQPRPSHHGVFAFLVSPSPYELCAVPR

Test [18] addresses Cytochrome P450 2C19 (Homo sapiens) (UniProt P33261). The experiment in a line: qHTS Assay for Inhibitors and Substrates of Cytochrome P450 2C19 (AID 899). A digest of the protocol:
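In 50mM KPO4, the reaction held 5nM enzyme and KM-level (10uM) Luciferin-H EGE; it ran 60 min at 37C after NADPH regeneration and a 10 min compound preincubation. Luminescence values were scaled to 57uM ketoconazole as complete inhibition.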

Test [19] in a line: qHTS profiling of the MIPE4 collection as inhibitors of Plasmodium falciparum (3D7) proliferation (AID 743344; call rule not given here;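 note: scaled between DMSO vehicle wells and 0.29 µM artemisinin as full inhibition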). As to conditions: P. falciparum 3D7 in erythrocytes, SYBR Green DNA fluorescence, 72 h; at 5.51 µM (top of the series) unless noted. Summed up: as §1
Test [20] in a line: qHTS profiling of the MIPE4 collection as inhibitors of Plasmodium falciparum (DD2) proliferation (AID 743345; call rule not given here). As to conditions: P. falciparum Dd2 in erythrocytes, SYBR Green DNA, 72 h; at 5.51 µM (top of the series) unless noted. Summed up:
as §1

The nature of test [21]: qHTS profiling of the MIPE4 collection as inhibitors of Plasmodium falciparum (DD2) proliferation (Rep 2) (AID 743346; call rule not given here). To be noted: P. falciparum Dd2 in erythrocytes, SYBR Green DNA, 72 h; at 5.51 µM (top of the series) unless noted. A digest of the protocol: as §1
A short description of test [22]: qHTS profiling of the MIPE4 collection as inhibitors of Plasmodium falciparum (HB3) proliferation (AID 743347; call rule not given here;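 note: plate controls were DMSO vehicle wells for no effect and artemisinin wells for full effect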). To be noted: P. falciparum HB3 in erythrocytes, SYBR Green DNA, 72 h; at 5.51 µM (top of the series) unless noted. A digest of the protocol: as §1
The nature of test [23]: qHTS assay for small molecule activators of the nuclear factor-kappa B (NF-kB) signaling pathway (AID 651749; active = well fitted activation curve with a large enough effect in the signal ratio; the % refers to the signal ratio; note: potency is the fitted concentration of half-maximal effect). To be noted: NF-kB-bla ME-180 cells, beta-lactamase FRET ratio, 16 h; activation: stronger effect = higher value. A digest of the protocol:
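Screening used 2,000 ME-180 reporter cells per well exposed to pinned compound (23 nL) or DMSO; after 16 hr at 37C, beta-lactamase expression under NF-kB control was assessed through FRET.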

SMILES strings stand for the structures. Records with an inconclusive call do not appear. The list shows a part of the results. The source made the active and inactive calls. Unless noted, calls come from the whole dose curve; as a rule, active = well fitted curve in the direction sought with a large enough effect; inconclusive = small, poorly fitted or top-dose-only effect, or another doubt; inactive = no such curve, though single readings can be large; an effect the other way counts as inactive or inconclusive.

Chain of Cytochrome P450 3A4 (Homo sapiens) (P08684 whole entry, looked up): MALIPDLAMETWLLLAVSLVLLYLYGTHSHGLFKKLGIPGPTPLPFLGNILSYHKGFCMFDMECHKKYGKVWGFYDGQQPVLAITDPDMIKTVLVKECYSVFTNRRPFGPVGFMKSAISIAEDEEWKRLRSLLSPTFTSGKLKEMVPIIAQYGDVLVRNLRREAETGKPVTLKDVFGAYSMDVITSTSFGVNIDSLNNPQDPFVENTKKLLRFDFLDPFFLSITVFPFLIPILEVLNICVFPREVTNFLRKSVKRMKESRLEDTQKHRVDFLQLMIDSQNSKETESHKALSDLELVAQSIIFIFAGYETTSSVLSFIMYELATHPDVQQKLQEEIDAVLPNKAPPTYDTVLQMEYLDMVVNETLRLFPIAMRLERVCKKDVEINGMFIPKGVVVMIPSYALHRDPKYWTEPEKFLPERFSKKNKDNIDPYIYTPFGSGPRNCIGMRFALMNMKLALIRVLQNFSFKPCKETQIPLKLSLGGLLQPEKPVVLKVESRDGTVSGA
Chain of Bifunctional 3'-5' exonuclease/ATP-dependent helicase WRN (Homo sapiens) (Q14191 whole entry, looked up): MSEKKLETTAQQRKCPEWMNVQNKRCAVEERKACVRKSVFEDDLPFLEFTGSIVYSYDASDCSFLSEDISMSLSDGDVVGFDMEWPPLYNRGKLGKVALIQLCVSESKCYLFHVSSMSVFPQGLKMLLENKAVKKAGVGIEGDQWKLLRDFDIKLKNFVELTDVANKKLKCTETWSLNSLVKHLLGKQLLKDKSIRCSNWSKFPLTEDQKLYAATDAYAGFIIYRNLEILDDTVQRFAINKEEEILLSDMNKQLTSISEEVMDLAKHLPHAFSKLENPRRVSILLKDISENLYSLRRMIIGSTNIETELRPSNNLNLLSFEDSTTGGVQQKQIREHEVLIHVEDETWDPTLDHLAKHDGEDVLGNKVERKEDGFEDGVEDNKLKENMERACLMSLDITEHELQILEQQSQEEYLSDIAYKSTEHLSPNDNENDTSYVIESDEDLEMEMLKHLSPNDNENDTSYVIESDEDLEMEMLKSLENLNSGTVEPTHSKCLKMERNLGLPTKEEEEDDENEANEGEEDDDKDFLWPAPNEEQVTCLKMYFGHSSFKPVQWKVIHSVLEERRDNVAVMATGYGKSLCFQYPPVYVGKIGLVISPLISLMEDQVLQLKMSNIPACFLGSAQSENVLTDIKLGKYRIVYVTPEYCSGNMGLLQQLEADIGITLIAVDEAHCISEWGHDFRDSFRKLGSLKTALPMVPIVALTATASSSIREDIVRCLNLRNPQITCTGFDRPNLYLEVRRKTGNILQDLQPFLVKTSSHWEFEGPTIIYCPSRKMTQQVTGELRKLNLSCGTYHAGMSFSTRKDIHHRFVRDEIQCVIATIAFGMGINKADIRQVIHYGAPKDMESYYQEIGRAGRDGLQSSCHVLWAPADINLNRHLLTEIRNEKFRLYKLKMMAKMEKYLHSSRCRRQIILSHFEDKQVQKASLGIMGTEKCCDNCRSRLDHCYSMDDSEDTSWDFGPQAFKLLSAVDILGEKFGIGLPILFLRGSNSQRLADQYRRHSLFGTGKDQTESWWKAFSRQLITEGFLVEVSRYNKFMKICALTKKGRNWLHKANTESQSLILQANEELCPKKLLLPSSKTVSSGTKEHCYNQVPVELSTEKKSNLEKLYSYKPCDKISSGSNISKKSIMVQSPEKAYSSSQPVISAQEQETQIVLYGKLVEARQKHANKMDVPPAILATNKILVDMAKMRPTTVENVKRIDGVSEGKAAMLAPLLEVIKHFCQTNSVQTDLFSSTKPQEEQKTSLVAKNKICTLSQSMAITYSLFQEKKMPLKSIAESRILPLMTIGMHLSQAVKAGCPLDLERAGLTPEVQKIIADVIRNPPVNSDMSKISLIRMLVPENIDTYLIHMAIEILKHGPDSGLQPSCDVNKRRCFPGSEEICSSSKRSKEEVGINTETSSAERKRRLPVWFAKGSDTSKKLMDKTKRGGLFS

Take `CSc1cccc(NC(=O)CC[C@H]2O[C@@H]3O[C@]4(C)CC[C@H]5[C@H](C)CC[C@@H]([C@@H]2C)[C@@]35OO4)c1`: the remaining parasite growth % (stronger effect = lower value) in test [1] is -0.517%. In addition, the activity, percent of control in test [2] amounted to 0.0476%. In [3], the remaining proliferation (% of control), lower = more inhibition was 0.997%.

Turning to `CC[C@H](C)[C@H]1O[C@]2(C=C[C@@H]1C)C[C@@H]1C[C@@H](C/C=C(\C)[C@@H](O[C@H]3C[C@H](OC)[C@@H](O[C@H]4C[C@H](OC)[C@@H](NC)[C@H](C)O4)[C@H](C)O3)[C@@H](C)/C=C/C=C3\CO[C@@H]4[C@H](O)C(C)=C[C@@H](C(=O)O1)[C@]34O)O2`, the activation in [4] is -12% (inactive). For the same compound, in test [5], the max response was 4.77% (inactive). In [6], the Potency result was “inactive”. Also, the Potency in test [7] is 25.1 µM (active); in [8], 50.1 µM (active); in test [9] it was 28.2 µM (active).

On to `Cc1ccc2c(c1)=C/C(=C\c1c(O)[nH]c(=O)[nH]c1=O)C(=O)N=2`, for which the compound was classed as inactive in test [10], in [11] and in [12].

Consider `C[C@@H]1[C@H](O)[C@@H](C)/C=C/C=C/CC/C=C/C=C/C=C/C=C/[C@H](O[C@H]2O[C@@H](C)[C@H](O)[C@@H](N)[C@H]2O)CC2O[C@](O)(C[C@@H](O)[C@H](O)CC[C@@H](O)C[C@@H](O)C[C@@H](O)CC(=O)O[C@H]1C)C[C@H](O)[C@H]2C(=O)O`, for which the max response in test [13] is -9.77% (inactive).

As for `CCCCN(CCCC)CCC(OC(=O)O[C@H]1CCC[C@]2(C1)OOC1(O2)C2CC3CC(C2)CC1C3)c1cc2c(Cl)cc(Cl)cc2c2cc(C(F)(F)F)ccc12` (stereo partly drawn), the remaining parasite growth % (stronger effect = lower value) in test [1] was -0.262%. For the same compound, in test [2], the activity, percent of control was 0.194%. This compound registered a remaining proliferation (% of control), lower = more inhibition in [3] of 0.0614%.

In the case of `CCC[CH2][Sn]([CH2]CCC)([CH2]CCC)[O]C(=O)c1ccccc1`, in test [4], the activation is -10.5% (inactive). Moreover, the max response in test [5] was -0.767% (inactive). Further, the Potency was 3.98 µM (active) in test [7], 7.08 µM (active) in [8] and 6.31 µM (active) in [9].

In the case of `COCOc1ccc(Br)cc1C(=O)/C=C\c1ccc2c(c1)OCO2`, the Potency in [14] is 2 µM (active); in [15], 3.16 µM (active); in test [17], 3.16 µM (active); in [18], 0.0631 µM (active). For the same compound, the activity change, positive = activation in test [16] was -91.5% [at 11.4 µM] (inactive).

`CC(C)(N)CNC(=O)CC1CCC2(CC1)OOC1(O2)C2CC3CC(C2)CC1C3` (stereo not drawn) returned a parasite growth, % of DMSO control in test [19] of 4.69% [at 28.5 µM]. Besides, the parasite growth remaining, % of DMSO control (lower = more inhibition) in [20] worked out at 6.94% [at 28.5 µM]. For the same compound, in test [21], the parasite growth, % of control (lower = inhibition) worked out at 27.3% [at 28.5 µM]. The compound further showed a growth, % of control in [22] of 5.72% [at 28.5 µM].

On to `O=C(O[C@@H]1Cc2c(O)cc(O)cc2O[C@@H]1c1cc(O)c(O)c(O)c1)c1cc(O)c(O)c(O)c1`, for which the Potency in test [23] was 12.6 µM (active).

With `C[C@H]1[C@@H](OC(=O)CCC(=O)O)O[C@@H]2OC3(C)CC[C@H]4[C@H](C)CC[C@@H]1[C@@]24OO3`, the Potency in test [13] was 0.0662 µM (active).

For `CC(=O)c1c(O)c(C)c(O)c2c1OC1=CC(=O)[C@H](C(C)=O)C(=O)[C@]12C`, in [14], the Potency was 0.0126 µM (active).
